KCNH2 WT inh – KCNH2 (human, wildtype) channel inhibition. activity change, % at 1.84 µM. 340,000 tested, 0.37% active. Q12809. U2OS, BacMam KCNH2, thallium flux FluxOr; hits give low values. AID 720551;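 active = maximum activity change below -70%; inconclusive = maximum activity change between -70% and -50%; inactive = maximum activity change above -50%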; also: % is scaled to controls: 0 for no effect and ±100 for the full control effect
Target sequence (Q12809 whole entry, looked up): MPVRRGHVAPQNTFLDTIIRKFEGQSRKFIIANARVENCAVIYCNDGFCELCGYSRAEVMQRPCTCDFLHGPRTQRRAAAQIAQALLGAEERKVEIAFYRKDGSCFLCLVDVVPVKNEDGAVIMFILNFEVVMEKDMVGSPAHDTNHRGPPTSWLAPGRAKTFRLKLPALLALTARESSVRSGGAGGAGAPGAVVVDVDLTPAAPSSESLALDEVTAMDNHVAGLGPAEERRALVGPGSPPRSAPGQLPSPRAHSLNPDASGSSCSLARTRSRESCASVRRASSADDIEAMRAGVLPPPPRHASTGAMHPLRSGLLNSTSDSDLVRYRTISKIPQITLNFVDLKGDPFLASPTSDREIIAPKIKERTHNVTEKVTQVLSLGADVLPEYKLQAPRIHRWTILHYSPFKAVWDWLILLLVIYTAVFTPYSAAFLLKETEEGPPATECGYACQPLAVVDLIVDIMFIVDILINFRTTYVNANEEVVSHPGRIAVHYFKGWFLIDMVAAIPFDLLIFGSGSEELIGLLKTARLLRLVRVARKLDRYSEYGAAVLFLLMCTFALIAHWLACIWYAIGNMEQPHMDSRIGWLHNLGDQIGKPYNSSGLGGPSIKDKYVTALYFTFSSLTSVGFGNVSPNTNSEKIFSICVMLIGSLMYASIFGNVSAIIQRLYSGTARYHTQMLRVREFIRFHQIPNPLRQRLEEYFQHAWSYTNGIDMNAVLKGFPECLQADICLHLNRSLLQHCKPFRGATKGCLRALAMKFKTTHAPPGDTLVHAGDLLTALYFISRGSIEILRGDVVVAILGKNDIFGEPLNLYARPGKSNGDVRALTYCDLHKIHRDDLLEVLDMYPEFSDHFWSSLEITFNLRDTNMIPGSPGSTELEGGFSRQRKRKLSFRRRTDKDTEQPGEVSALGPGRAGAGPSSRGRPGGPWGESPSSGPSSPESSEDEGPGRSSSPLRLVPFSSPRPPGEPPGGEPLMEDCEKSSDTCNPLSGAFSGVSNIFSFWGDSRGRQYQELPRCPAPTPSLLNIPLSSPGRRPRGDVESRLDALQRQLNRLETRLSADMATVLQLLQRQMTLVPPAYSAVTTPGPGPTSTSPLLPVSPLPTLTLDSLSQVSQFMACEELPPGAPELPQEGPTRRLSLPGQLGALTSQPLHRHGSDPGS
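U2OS cells were transduced with wild-type KCNH2 virus (2.03 x 10^8 / mL) for 4 h at room temperature, then cultured overnight at 37 C. Thallium flux was read with FluxOr dye. Rate constants were normalized to DMSO controls.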
GRP78 ERSR act – inducers of ER stress response in human glioma cells; 420,000 tested, 0.02% active; AID 602332; U87-MG GRP78 promoter luciferase reporter, 16 h; Potency, µM, inactives show at the top dose activation, usual class: activators; also: potency is read from the fitted curve at half-maximal effect; series mostly up to about 76 µM; % of control where 0% means no effect; nearly all actives have a fitted effect of over 35% in size
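Stably transfected U87-MG glioma cells carrying a GRP78-based luciferase sensor; 16 h compound incubation. Luminescence end-point read 10 min after Bright-Glo addition at room temperature.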
RXFP1 ag – activates the human relaxin receptor RXFP1; HEK293T-RXFP1 cAMP TR-FRET, 30 min; response scale: percent of porcine relaxin response, buffer zero; 370,000 tested, 0.3% active; Q9HBX9; Potency, µM (titrated, usually from 57.5 µM), for inactives: top-dose activation, actives largely listed as activators; also: potency is read from the fitted curve at half-maximal effect; % is scaled to controls: 0 for no effect and ±100 for the full control effect; nearly all actives have a fitted effect of over 60% in size
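HEK293 cells stably expressing RXFP1, treated 30 min at 37C with compounds plus PDE4 inhibitor Ro 20174; cAMP measured by HTRF TR-FRET. Normalized to buffer and 29 nM porcine relaxin; EC50 by Hill fit.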
PTHR1 agonist – activates the human parathyroid hormone receptor PTHR1; Potency, µM (highest dose often 115 µM), inactives show at the highest dose activation, usual class: activators; AID 743266; HEK293 GP2 PTHR1 cells, GloSensor cAMP luminescence, 1 h; 410,000 tested, 0.075% active; also: potency is read from the fitted curve at half-maximal effect; nearly all actives have a fitted effect of over 55% in size
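HEK-293-derived GP2 cells expressing PTHR1 and a GloSensor cAMP reporter, 3,000/well, plated overnight, given luciferin plus IBMX (each 0.5 mM as added) for 1 h at 37 °C, then compound for 1 h at 37 °C. Luminescence was read after 15 min at room temperature.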
KCNH2 3.1 inh – KCNH2 3.1 (human) potassium channel inhibition. U2OS KCNH2 3.1, thallium flux FluxOr; hits give low values. AID 720553. activity change, % (tested at about 1.8 µM). 340,000 tested, 0.95% active;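 active = maximum activity change below -70%; inconclusive = maximum activity change from -70% to -50%; inactive = maximum activity change above -50%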;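 also: thallium influx rate constant from kinetic fluorescence after stimulation buffer; % is scaled to controls: 0 for no effect and ±100 for the full control effect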
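Virally transduced U2OS (3.1 isoform, 4 h infection in dark at RT) → overnight 37 C → FluxOr + Red40 in HBSS/HEPES, 45 min → stimulation buffer, 2 min kinetic read → rate constant vs DMSO controls.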
RXFP1 antagonist – RXFP1 (human) relaxin receptor antagonism | Q9HBX9 | AID 1259400 | HEK293-RXFP1, relaxin-stimulated cAMP HTRF, 30 min; hits give low values | 350,000 tested, 0.59% active | activity change, negative = inhibition, % at 57.5 µM;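 active = activity change of -60% or lower, but not beyond a set lower limit; inconclusive = change between -60% and -40%, or beyond the set limit; inactive = change above -40%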; also: % is scaled to controls: 0 for no effect and ±100 for the full control effect
* hit, by the source's call; i = inactive; ? = inconclusive; / = no result shown; ! = not active in a repeat; [ ] = remark or other dose. Sampled rows, rich in hits. Any-hit rate of the full collection: about 1.4%. Unless noted, calls follow the shape of the dose curve; as a rule, active = well fitted curve in the direction sought with a large enough effect; inconclusive = small, poorly fitted or top-dose-only effect, or another doubt; inactive = no such curve, though single readings can be large; an effect the other way counts as inactive or inconclusive.

SMILES	KCNH2 WT inh	GRP78 ERSR act	RXFP1 ag	PTHR1 agonist	KCNH2 3.1 inh	RXFP1 antagonist
COc1cccc(C2(C#N)CCN(C)CC2)c1	3	1%	-1%	-8%	-2	-3
O=C(CN1CC=C(c2ccccc2)CC1)NC(=O)NCc1ccco1	-8	-5%	0%	i	-90*	-2
CNC1C2CN3CCC(O2)C13 (stereo not given)	/	-3%	/	/	/	/
CC(=O)CC(c1ccccc1)c1c(O)c2ccccc2oc1=O (stereo not given)	-8	0%	0%	-3%	-2	11
CC(C)[C@]12O[C@H]1[C@@H]1O[C@]13[C@]1(O[C@H]1C[C@H]1C4=C(CC[C@@]13C)C(=O)OC4)[C@@H]2O	/	-4%	0%	/	/	/
CCC(=Nc1ccc2c(c1)CCC2)c1c(O)n(-c2ccc(OC)cc2)c(=O)[nH]c1=O	-104*	-3%	3%	-67%	4	-2
CCOC(=O)C1=C(N)Oc2c(c(=O)oc3ccccc23)C12C(=O)N(C)c1ccccc12 (stereo not given)	3	2%	-2%	-3%[57.5 µM]	-6	12
O=c1[nH]c2ccccc2n1C1CCN(C(c2nnnn2C2CCCC2)C2CC2)CC1 (stereo not given)	/	0%	/	-33%	/	/
O=C(CN1CCN(C(=O)CNC(=O)c2ccc(-c3ccccc3)cc2)CC1)Nc1ccccc1Cl	15	1%	/	-42%	-84*	-4
CC(=O)c1ccc2c(c1)C1C(Cl)C(Sc3ccccc3[N+](=O)[O-])CC1C(c1ccccc1[N+](=O)[O-])N2 (stereo not given)	-12	-4%	-2%	-6%[57.5 µM]	-12	-27
Cn1c(O)c(C=NC2CC(C)(C)NC(C)(C)C2)c(=O)n(C)c1=O	8	-1%	4%	i	5	-1
FC(F)(F)c1ccc(CNCCc2c[nH]c3ccccc23)cc1	-3	3%	2%	-92%	-16	-6
FC(F)(F)c1ccc2c(c1)ncn2C1CCN(Cc2nnnn2C2CCCCC2)CC1	7	-5%	-1%	i	?	-74*
CS(=O)(=O)c1ccc(C2=C(CNC(=O)c3cccnc3)[C@H]3CC[C@@H](C2)N3Cc2ccccc2)cc1	-26	-7%	/	-5%	?	7
CCOC(=O)c1cccc(C2=C(CNC(=O)c3nccs3)[C@H]3CC[C@@H](C2)N3Cc2ccccc2)c1	18	-5%	/	2%	-84*	14
CN1CCN(c2ccc([N+](=O)[O-])c(Sc3nncn3C)c2)CC1	3	-2%	0%	8%	-123*	?
Oc1ccc(Cl)cc1	7	-2%	/	-15%	17	9
CSc1ccc(C(=O)C2CCCN(Cc3cccnc3)C2)cc1 (stereo not given)	0	-3%	0%	-20%	0	-9
OC(c1cccc(Cl)c1)(c1cccc(Cl)c1)C1CN2CCC1CC2 (stereo not given)	?	-12%	-1%	i	-86*	?
O=C(NCC1=C(c2cccc3ccccc23)C[C@@H]2CC[C@H]1N2Cc1ccco1)c1ccc([N+](=O)[O-])cc1	-24	-1%	/	22%	-93*	5
CC[C@@]1(O)C(=O)OCc2c1cc1n(c2=O)Cc2cc3c(N)cccc3nc2-1	-7	-2%	28%	45µM*	-7	/
O=C(COc1ccc(Br)cc1)N1CCN(Cc2c[nH]c3ccccc23)CC1	-80*	4%	1%	-95%	-72*	/
Clc1cccc(Cl)c1Cn1nnc(N2CCCC2)n1	-138*	?	1%	-1%	-1	-15
CCOC(=O)C1(c2ccccc2)CCN(CCC(C#N)(c2ccccc2)c2ccccc2)CC1	-45	-4%	/	i	-88*	-25
CS(=O)(=O)c1ccc(C2=C(CNC(=O)c3ccncc3)[C@H]3CC[C@@H](C2)N3CCOc2ccccc2)cc1	?	-4%	/	-52%	?	2
SMILES	KCNH2 WT inh	GRP78 ERSR act	RXFP1 ag	PTHR1 agonist	KCNH2 3.1 inh	RXFP1 antagonist
O=C1Nc2cc(Cl)c(Cl)cc2N2CCNC[C@H]12	/	-5%	/	/	/	/
O=C(O)c1sc2cc(Cl)ccc2c1Cl	/	/	14µM*	/	/	/
O=c1c2ccccc2nc(/C=C/c2ccccn2)n1-c1ccccc1	-2	-3%	-1%	-25%	5	-1
N#C/C(=C/c1ccc(O)c(O)c1)C(N)=S	/	-3%	/	/	/	/
O=C(CCN1CC=C(c2ccccc2)CC1)NCc1ccccc1	1	1%	/	i	-7	6
Cn1c(O)c(/C=C/C=Nc2ccccc2)c(=O)n(C)c1=O	-88*	-2%	7%	i	1	11
CN1CCc2nc3sc(C(=O)NC(C)(C)C)c(N)c3cc2C1	-2	2%	1%	23%	-6	-13
O=S1(=O)CC2(N3CCOCC3)CCCCC21 (stereo not given)	-15	-4%	0%	-4%[57.5 µM]	-94*	-22
C=CCN1CCc2cccc3c2C1Cc1ccc(O)c(O)c1-3 (stereo not given)	/	-1%	/	/	/	/
Cc1ccc(S(=O)(=O)c2nc(-c3ccccc3Cl)oc2N(C)C2CCN(C)CC2)cc1	?	-7%	/	i	-80*	?
O=c1[nH]c(=S)n(C2CC2)c(O)c1C=NCc1cccnc1	4	-1%	29%	i	27	3
Clc1cccc(CNCCc2c[nH]c3ccccc23)c1	3	-4%	1%	i	-2	-84*
COc1ccc(N2CCN(CCCN)CC2)cc1	43	-4%	/	-12%	-15	-6
Cc1nc2cc(C(F)(F)F)ccc2n1C1CCN(Cc2nnnn2Cc2cccs2)CC1	-20	-4%	0%	-19%	-75*	2
CC(Cc1ccccc1)NCC(=O)Nc1cc(N(C)C)nc2ccccc12 (stereo not given)	2	-3%	-2%	-7%	-100*	-30
Cn1c(O)c(C=Nc2ccccc2)c(=O)n(C)c1=O	8	-2%	2%	i	-2	1
Clc1ccc(C(c2ccc(Cl)cc2)C(Cl)(Cl)Cl)cc1	/	-4%	/	/	/	-72*
NC(=O)c1c(Br)n(C2OC(CO)C(O)C2O)c2ncnc(N)c12 (stereo not given)	-14	-7%	/	-26%	16	-6
CC(C)(CN)CC(=O)O	-254*	-3%	0%	7%	8	-3
COC(=O)C1=C(c2cccc(OC)c2OC)C[C@@H]2CC[C@H]1N2C(=O)NCc1ccc(F)cc1	-1	-7%	/	-5%	-126*	/
